Common to all, as to test: NCI-60 one-dose screen, 48 h (100 = growth as untreated, 0 = no growth, -100 = all killed)
One test deals with NCI-H23 lung. To be noted: 10 µM unless noted.
The test system of the next test is NCI-H226 lung. To be noted: 10 µM unless noted.
The subject of a further test is NCI-H322M lung. The following applies: 10 µM unless noted.
The next test has as its system NCI-H460 lung. To be noted: 10 µM unless noted.
The subject of another test is HOP-92 NSCLC. The following applies: 10 µM.
The test system of the next test is NCI-H522 lung. To be noted: 10 µM.
For a further test, the system named is A549/ATCC NSCLC. The following applies: 10 µM unless noted.
In another test the test system is 786-0 renal. The following applies: 10 µM unless noted.
The next test has as its system COLO 205 colon. To be noted: 10 µM unless noted.
A further test has as its system DU-145 prostate. The following applies: 10 µM unless noted.
The subject of another test is K-562 leukemia. To be noted: 10 µM unless noted.
The next test has as its system MALME-3M melanoma. To be noted: 10 µM unless noted.
Another test has as its system MDA-MB-231 breast. The following applies: 10 µM unless noted.
The subject of a further test is RXF 393 renal. To be noted: 10 µM unless noted.
A further test deals with SF-268 CNS. To be noted: 10 µM unless noted.
In a further test the test system is SF-295 CNS. The following applies: 10 µM unless noted.
The test system of the next test is SF-539 CNS. To be noted: 10 µM unless noted.
The test system of another test is UACC-257 melanoma. To be noted: 10 µM unless noted.
Another test concerns M14 melanoma. The following applies: 10 µM unless noted.

SMILES strings stand for the structures. The panel holds about 83,000 compounds, 20% with a hit somewhere; the sample as a whole holds those more often.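 Note: values are percent growth. 100 is the growth of untreated cells, values between 100 and 0 indicate rising inhibition; between -100 and 0 indicates cell death.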 Values without a mark were called inactive. Activity calls are given as the source filed them. Rule for the calls: active = growth percent below 10; inactive = the rest.

As to `C=C(NC(=O)[C@H](C(C)C)N(C)c1cccc2[nH]ccc12)C(=O)OC`, the growth is 99.8% with NCI-H23 lung; 97.5% in the test on NCI-H226 lung; 100% with NCI-H322M lung; 103% with NCI-H460 lung; 99.5% in the test with HOP-92 NSCLC; 87.3% in the test with NCI-H522 lung. For the same molecule, the growth in the test on A549/ATCC NSCLC is 96.5%; with 786-0 renal, 95.9%; with COLO 205 colon, 132%; in the test with DU-145 prostate, 100%; in the test with K-562 leukemia, 89.4%; with MALME-3M melanoma, 92.8%. Further, the growth in the test on MDA-MB-231 breast was 109%; in the test on RXF 393 renal, 106%; in the test on SF-268 CNS, 101%; with SF-295 CNS, 101%; with SF-539 CNS it was 117%; with UACC-257 melanoma, 96.9%. The growth in the test with M14 melanoma was 94.9%.
As for `COc1ccc(-c2cc(C#N)c(NNC(C)=O)[nH]2)cc1`, the growth is 91.4% with NCI-H23 lung; 104% in the test with NCI-H226 lung; 117% with NCI-H322M lung; 128% with NCI-H460 lung; 178% in the test on HOP-92 NSCLC; 107% in the test on NCI-H522 lung. The growth was 115% with A549/ATCC NSCLC; 95.3% in the test on 786-0 renal; 129% in the test with COLO 205 colon; 123% in the test on DU-145 prostate; 47.5% in the test on K-562 leukemia; 106% with MALME-3M melanoma. The growth in the test with MDA-MB-231 breast was 106%; in the test with RXF 393 renal, 118%; with SF-268 CNS it was 122%; with SF-295 CNS it was 101%; with SF-539 CNS, 112%; in the test with UACC-257 melanoma, 108%.
As to `CC(C)(C)C(=O)CCCCCCCC/C=C/CCCC(O)c1ccco1` (stereo unspecified), the growth with NCI-H23 lung is 102%; with NCI-H226 lung, 112%; in the test on NCI-H322M lung, 95.5%; in the test with NCI-H460 lung it was 112%; in the test with HOP-92 NSCLC, 79.1%; with NCI-H522 lung, 120%. Also, the growth with A549/ATCC NSCLC was 108%; with 786-0 renal, 94.5%; in the test on COLO 205 colon it was 124%; in the test on DU-145 prostate, 102%; in the test with K-562 leukemia it was 82.4%; in the test on MALME-3M melanoma it was 109%. Moreover, the growth was 102% in the test on MDA-MB-231 breast; 99.7% with RXF 393 renal; 106% with SF-268 CNS; 105% with SF-295 CNS; 97.3% in the test on SF-539 CNS; 105% with UACC-257 melanoma.
Turning to `COC(=O)/C(Br)=C/c1c[nH]c2ccc(Br)cc12`, the growth in the test on NCI-H23 lung is 98.9%; in the test on NCI-H226 lung, 90.9%; with NCI-H322M lung, 100%; in the test on NCI-H460 lung it was 112%; in the test with HOP-92 NSCLC, 41.6%; with NCI-H522 lung it was 63.9%. For the same molecule, the growth in the test on A549/ATCC NSCLC was 89.9%; in the test on 786-0 renal, 55%; with COLO 205 colon, 95.8%; with DU-145 prostate it was 104%; in the test on K-562 leukemia it was 74.7%; in the test on MALME-3M melanoma it was 95.2%. The growth with MDA-MB-231 breast was 80.9%; in the test on RXF 393 renal, 32.6%; with SF-268 CNS it was 97.7%; in the test on SF-295 CNS, 64%; in the test with SF-539 CNS it was 95%; in the test on UACC-257 melanoma, 88%.
For the molecule `CCOC(=O)C1=C(C(F)(F)F)NC(=S)NC1CN1C(=O)c2ccccc2C1=O` (stereo unspecified), the growth is 87.5% with NCI-H23 lung; 116% in the test on NCI-H226 lung; 103% in the test with NCI-H322M lung; 106% in the test with NCI-H460 lung; 82.3% in the test with HOP-92 NSCLC; 111% with NCI-H522 lung. Also, the growth was 118% with A549/ATCC NSCLC; 99.7% in the test with 786-0 renal; 119% in the test with COLO 205 colon; 115% in the test with DU-145 prostate; 101% in the test on K-562 leukemia; 92.9% in the test with MALME-3M melanoma. The growth was 90.2% in the test on MDA-MB-231 breast; 113% with RXF 393 renal; 101% with SF-268 CNS; 93% with SF-295 CNS; 104% with SF-539 CNS; 110% in the test on UACC-257 melanoma.
In the case of `CC(=O)N1N=C(c2ccc(Cl)cc2)CC1c1cn(-c2ccccc2)nc1-c1ccc([N+](=O)[O-])cc1` (stereo unspecified), the growth in the test with NCI-H23 lung is 101%; in the test with NCI-H226 lung it was 93.6%; in the test with NCI-H322M lung it was 83.1%; with NCI-H460 lung, 101%; in the test with HOP-92 NSCLC, 117%; in the test on NCI-H522 lung it was 103%. Moreover, the growth with A549/ATCC NSCLC is 108%; in the test on 786-0 renal it was 104%; with COLO 205 colon it was 93.9%; in the test on DU-145 prostate it was 116%; in the test on K-562 leukemia, 118%; with MALME-3M melanoma it was 92%. Moreover, the growth with MDA-MB-231 breast is 104%; in the test with RXF 393 renal, 135%; with SF-268 CNS it was 102%; in the test on SF-295 CNS, 104%; with SF-539 CNS, 93.6%; in the test with UACC-257 melanoma, 106%.
`COc1ccc2nc3cc(Cl)ccc3c(NCCCNC(C)=O)c2c1`: the growth with NCI-H23 lung is 37%; in the test with NCI-H226 lung it was 34.1%; in the test with NCI-H322M lung, 34.4%; in the test on NCI-H460 lung it was 7.26% (active); with HOP-92 NSCLC it was 50.4%; with NCI-H522 lung it was 52.5%. Besides, the growth in the test on A549/ATCC NSCLC is 23.9%; in the test with 786-0 renal it was 48.9%; in the test on COLO 205 colon, 23.7%; with DU-145 prostate, 29.4%; in the test on K-562 leukemia, 23.9%; in the test with MALME-3M melanoma, 40%. Also, the growth in the test on MDA-MB-231 breast is 56.8%; with RXF 393 renal it was 32.9%; in the test on SF-268 CNS, 43%; in the test on SF-295 CNS, 45.7%; in the test on SF-539 CNS, 20.1%; in the test with UACC-257 melanoma, 43.1%. In addition, the growth with M14 melanoma was 44.4%.
In the case of `COc1cc(NC(C)CCCN)c2nc(C)ccc2c1OC` (stereo unspecified), the growth with NCI-H23 lung is 90.9%; in the test on NCI-H226 lung, 102%; in the test on NCI-H322M lung it was 96.9%; in the test on NCI-H460 lung, 109%; in the test with HOP-92 NSCLC it was 55.5%; in the test with NCI-H522 lung it was 101%. In addition, the growth with A549/ATCC NSCLC is 147%; in the test with 786-0 renal, 98.3%; with COLO 205 colon, 60.5%; in the test on DU-145 prostate, 87.2%; in the test with K-562 leukemia, 78.9%; with MALME-3M melanoma it was 69.9%. In addition, the growth in the test with MDA-MB-231 breast is 75.6%; with RXF 393 renal, 186%; in the test on SF-268 CNS it was 109%; in the test on SF-295 CNS it was 118%; in the test with SF-539 CNS it was 93.6%; with UACC-257 melanoma, 124%.

For the origin of these results see PubChem BioAssay (NCI).
